Experiment [1] concerns the target Serine/threonine-protein kinase MARK2 (Homo sapiens) (UniProt Q7KZI7). Conditions: at 1 µM.
Experiment [2] addresses PAS domain-containing serine/threonine-protein kinase (Homo sapiens) (UniProt Q96RG2). The following applies: at 0.1 µM.
Experiment [3] has the same target. The following applies: at 1 µM.
Experiment [4] concerns the target Phosphorylase b kinase gamma catalytic chain, skeletal muscle/heart isoform (Homo sapiens) (UniProt Q16816). The following applies: at 0.1 µM.
For experiment [5] the target is unchanged. Conditions: at 1 µM.
Experiment [6] deals with T1, Phosphorylase b kinase gamma catalytic chain, liver/testis isoform (Homo sapiens) (UniProt P15735).
T1 sequence (whole entry): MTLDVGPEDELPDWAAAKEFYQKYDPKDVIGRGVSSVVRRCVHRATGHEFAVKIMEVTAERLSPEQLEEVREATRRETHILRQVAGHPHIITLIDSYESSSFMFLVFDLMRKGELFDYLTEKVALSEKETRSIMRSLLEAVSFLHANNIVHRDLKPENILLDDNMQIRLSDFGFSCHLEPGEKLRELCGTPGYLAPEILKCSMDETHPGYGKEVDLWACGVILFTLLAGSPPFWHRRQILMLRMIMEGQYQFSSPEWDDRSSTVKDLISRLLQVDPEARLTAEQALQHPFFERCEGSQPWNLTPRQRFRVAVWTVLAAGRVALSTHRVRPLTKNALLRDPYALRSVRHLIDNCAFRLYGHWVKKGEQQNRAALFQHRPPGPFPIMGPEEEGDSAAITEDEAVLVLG
The following applies: at 0.1 µM.

Experiment [7] addresses T1, Phosphorylase b kinase gamma catalytic chain, liver/testis isoform (Homo sapiens). Conditions: at 1 µM.
Experiment [8] concerns the target Serine/threonine-protein kinase pim-1 (Homo sapiens) (UniProt P11309). The following applies: at 0.1 µM.
Experiment [9] shares this target. Conditions: at 1 µM.
The target of experiment [10] is Serine/threonine-protein kinase pim-2 (Homo sapiens) (UniProt Q9P1W9). The following applies: at 0.1 µM.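 Also: reported value is the mean percent inhibition of PIM2, measured in the GSK PKIS kinase inhibitor set screen.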
Serine/threonine-protein kinase pim-2 (Homo sapiens), sequence (Q9P1W9 whole entry, looked up): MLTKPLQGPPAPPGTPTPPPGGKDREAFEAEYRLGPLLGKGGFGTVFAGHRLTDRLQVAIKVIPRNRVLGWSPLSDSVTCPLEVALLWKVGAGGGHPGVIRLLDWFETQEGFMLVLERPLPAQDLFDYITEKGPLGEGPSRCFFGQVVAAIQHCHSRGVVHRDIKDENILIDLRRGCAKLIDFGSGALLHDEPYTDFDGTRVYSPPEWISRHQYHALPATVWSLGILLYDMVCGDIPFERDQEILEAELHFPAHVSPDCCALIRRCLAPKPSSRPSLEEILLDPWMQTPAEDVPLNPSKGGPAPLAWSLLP

As usually defined, the inhibition is the change of the read-out against control, counted positive when it falls.

Serine/threonine-protein kinase pim-1 (Homo sapiens), sequence (P11309 whole entry, looked up): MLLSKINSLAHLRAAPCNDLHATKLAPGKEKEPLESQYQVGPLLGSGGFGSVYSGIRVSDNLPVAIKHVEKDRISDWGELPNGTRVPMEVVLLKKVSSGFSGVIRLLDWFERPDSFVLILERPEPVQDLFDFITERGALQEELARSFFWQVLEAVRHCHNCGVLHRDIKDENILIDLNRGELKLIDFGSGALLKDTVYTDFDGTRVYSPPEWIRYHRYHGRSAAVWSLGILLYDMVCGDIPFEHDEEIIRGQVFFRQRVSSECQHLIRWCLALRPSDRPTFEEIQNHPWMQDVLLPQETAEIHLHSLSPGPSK
PAS domain-containing serine/threonine-protein kinase (Homo sapiens), sequence (Q96RG2 whole entry, the tested form may be a part): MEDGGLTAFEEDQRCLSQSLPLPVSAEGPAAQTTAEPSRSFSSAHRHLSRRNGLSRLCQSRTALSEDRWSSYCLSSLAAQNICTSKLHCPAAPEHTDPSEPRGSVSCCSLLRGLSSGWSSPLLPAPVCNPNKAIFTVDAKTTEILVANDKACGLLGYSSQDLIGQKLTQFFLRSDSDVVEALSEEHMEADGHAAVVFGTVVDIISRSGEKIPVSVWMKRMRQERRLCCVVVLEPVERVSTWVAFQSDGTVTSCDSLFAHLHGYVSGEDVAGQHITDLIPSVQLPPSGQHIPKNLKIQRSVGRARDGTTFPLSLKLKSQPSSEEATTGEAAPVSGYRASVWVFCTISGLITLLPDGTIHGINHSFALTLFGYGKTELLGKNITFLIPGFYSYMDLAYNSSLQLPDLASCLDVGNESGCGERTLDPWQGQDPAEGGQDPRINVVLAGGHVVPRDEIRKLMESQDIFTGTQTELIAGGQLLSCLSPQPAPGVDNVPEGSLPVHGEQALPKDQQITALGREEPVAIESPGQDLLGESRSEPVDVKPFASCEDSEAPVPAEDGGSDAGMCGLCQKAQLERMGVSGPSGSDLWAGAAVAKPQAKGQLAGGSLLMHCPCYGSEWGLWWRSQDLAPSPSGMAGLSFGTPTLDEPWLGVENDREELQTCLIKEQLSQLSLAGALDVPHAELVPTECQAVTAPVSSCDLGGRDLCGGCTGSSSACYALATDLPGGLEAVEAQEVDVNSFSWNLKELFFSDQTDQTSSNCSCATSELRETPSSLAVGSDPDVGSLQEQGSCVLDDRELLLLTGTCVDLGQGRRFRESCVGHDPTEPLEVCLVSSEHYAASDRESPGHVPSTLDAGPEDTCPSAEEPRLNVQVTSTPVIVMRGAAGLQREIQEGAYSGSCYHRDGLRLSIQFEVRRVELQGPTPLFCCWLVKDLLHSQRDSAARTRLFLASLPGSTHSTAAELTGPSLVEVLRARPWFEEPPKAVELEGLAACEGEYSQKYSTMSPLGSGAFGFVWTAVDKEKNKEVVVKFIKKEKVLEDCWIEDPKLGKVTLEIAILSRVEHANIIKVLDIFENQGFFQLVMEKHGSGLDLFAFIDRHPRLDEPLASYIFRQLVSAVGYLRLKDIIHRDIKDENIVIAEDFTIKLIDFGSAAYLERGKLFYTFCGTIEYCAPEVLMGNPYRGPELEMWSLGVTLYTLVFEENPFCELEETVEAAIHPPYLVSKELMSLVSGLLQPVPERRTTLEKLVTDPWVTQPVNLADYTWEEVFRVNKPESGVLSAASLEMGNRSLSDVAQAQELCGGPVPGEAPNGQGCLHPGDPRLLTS
Phosphorylase b kinase gamma catalytic chain, skeletal muscle/heart isoform (Homo sapiens), sequence (Q16816 whole entry, looked up, canonical isoform): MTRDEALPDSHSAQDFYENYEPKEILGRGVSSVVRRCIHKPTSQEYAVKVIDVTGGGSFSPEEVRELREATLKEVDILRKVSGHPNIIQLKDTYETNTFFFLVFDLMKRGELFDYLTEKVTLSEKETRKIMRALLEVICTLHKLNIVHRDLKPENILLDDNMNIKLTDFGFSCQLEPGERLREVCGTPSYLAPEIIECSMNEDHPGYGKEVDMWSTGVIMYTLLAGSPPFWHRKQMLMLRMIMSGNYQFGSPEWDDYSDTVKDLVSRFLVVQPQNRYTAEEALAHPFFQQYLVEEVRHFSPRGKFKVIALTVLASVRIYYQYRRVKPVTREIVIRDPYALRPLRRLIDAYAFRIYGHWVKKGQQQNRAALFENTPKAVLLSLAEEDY
Serine/threonine-protein kinase MARK2 (Homo sapiens), sequence (Q7KZI7 whole entry, the tested form may be a part): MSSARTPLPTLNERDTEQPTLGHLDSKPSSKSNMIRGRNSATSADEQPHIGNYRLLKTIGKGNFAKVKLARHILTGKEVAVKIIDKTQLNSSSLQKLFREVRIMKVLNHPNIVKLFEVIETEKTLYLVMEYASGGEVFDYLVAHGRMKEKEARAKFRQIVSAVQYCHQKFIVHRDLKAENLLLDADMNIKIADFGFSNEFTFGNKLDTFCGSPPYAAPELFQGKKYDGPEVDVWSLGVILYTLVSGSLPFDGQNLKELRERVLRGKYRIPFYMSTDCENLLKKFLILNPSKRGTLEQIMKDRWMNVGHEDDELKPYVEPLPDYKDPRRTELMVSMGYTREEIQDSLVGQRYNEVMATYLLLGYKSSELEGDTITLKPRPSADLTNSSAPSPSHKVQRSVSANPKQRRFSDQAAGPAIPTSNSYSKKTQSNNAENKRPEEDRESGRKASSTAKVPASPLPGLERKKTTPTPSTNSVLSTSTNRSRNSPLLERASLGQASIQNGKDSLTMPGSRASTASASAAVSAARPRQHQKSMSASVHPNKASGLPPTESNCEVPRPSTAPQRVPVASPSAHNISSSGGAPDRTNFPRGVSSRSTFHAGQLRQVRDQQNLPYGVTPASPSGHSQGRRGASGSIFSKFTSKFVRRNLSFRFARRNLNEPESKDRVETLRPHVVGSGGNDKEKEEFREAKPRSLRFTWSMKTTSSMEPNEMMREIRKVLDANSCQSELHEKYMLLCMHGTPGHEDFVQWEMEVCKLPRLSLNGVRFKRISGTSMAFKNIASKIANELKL

With `COc1cc2ncn(-c3cc(OCc4ccccc4C(F)(F)F)c(C(C)=O)s3)c2cc1OC`, the inhibition in experiment [1] was determined as 1.04%; in experiment [2], 0.79%; in [3], 1%; in experiment [4], 2.96%; in experiment [5], 2.39%; in experiment [6], 4.43%. Further, the inhibition is 4.18% in experiment [7], -0.09% in experiment [8], 0.89% in experiment [9] and 0.28% in experiment [10].

As for `COc1cccc(-n2cnc3c(N/N=C/c4ccncc4)ncnc32)c1`, the inhibition in experiment [1] is 4.05%; in experiment [2], 1.87%; in experiment [3], 4.15%; in [4], -0.02%; in [5], 2.55%; in experiment [6] it was 1.83%. The inhibition in experiment [7] is 6.48%; in experiment [8] it was -0.24%; in experiment [9], -0.03%; in experiment [10], -3.51%.

In the case of `CNC(=O)c1cncc(/C=C/c2c(C)cccc2C)c1`, the inhibition in [1] is 0.9%; in [2], 1.4%; in experiment [3], 0.92%; in experiment [4], 0.1%; in experiment [5] it was -0.59%; in experiment [6], 2.11%. Moreover, the inhibition is 0.8% in [7], 0.92% in experiment [8], 1.36% in [9] and -4.04% in experiment [10].

Consider `COc1ccc2cc(-c3c(-c4ccncc4)nc(-c4ccc([S+](C)[O-])cc4C)n3C)ccc2c1` (stereo not given), for which the inhibition in experiment [1] is -1.74%; in experiment [2] it was -0.31%; in experiment [3] it was -0.06%; in [4], -0.07%; in experiment [5] it was 0.13%; in experiment [6] it was -1.33%. In addition, the inhibition is -1.4% in experiment [7], 0.66% in [8], 0.72% in [9] and -0.27% in [10].

In the case of `Fc1ccc(-c2nc3n(c2-c2ccncc2)CCS3)cc1`, the inhibition in experiment [1] was 1.88%; in experiment [2] it was -0.27%; in [3], -1.64%; in experiment [4] it was 5.2%; in [5], 4.39%; in experiment [6] it was 4.24%. The inhibition in [7] was 2.33%; in experiment [8] it was 0.77%; in [9] it was 2.11%; in experiment [10], -3.25%.

In the case of `FC(F)(F)c1cccc(Nc2nccc(-c3cnn4nc(-c5ccccc5)ccc34)n2)c1`, the inhibition in [1] is 0.61%; in [2], 0.34%; in experiment [3], 0.28%; in experiment [4], 3.06%; in experiment [5], 6.39%; in experiment [6] it was 2.99%. The inhibition in experiment [7] is 2.77%; in experiment [8], 0.96%; in [9], -0.68%; in experiment [10], 0.77%.

On to `COC(=O)Nc1nc2ccc(Sc3ccc(NC(=O)Nc4cc(C(F)(F)F)ccc4F)cc3)cc2[nH]1`, for which the inhibition in experiment [1] is -0.67%; in experiment [2], 1.15%; in experiment [3], 2%; in experiment [4], 8.5%; in [5], -0.17%; in experiment [6], 1.59%. Further, the inhibition was 0.05% in experiment [7], 33.7% in [8], -0.09% in experiment [9] and -0.3% in experiment [10].

As for `c1ccc(Oc2ccc(Nc3ncc(-c4ccccc4)o3)cc2)cc1`, the inhibition in experiment [1] is 0.42%; in [2] it was -0.25%; in [3], 0.08%; in experiment [4], 0.99%; in [5], 2.96%; in experiment [6], 1.62%. Also, the inhibition turned out to be 0.32% in experiment [7], 0.45% in experiment [8], 0.21% in experiment [9] and 0.31% in experiment [10].

With `C#Cc1cccc(Nc2ncnc3ccc(OCCCCNCCS(C)(=O)=O)cc23)c1`, the inhibition in experiment [1] came out at 2.74%; in experiment [2], 0.02%; in experiment [3], 4.19%; in experiment [4], 5.74%; in experiment [5], 19%; in [6] it was 5.8%. Also, the inhibition was 6.86% in [7], 6.27% in [8], 39.5% in experiment [9] and -2.91% in experiment [10].

Take `NC(=O)c1cc(-c2ccncc2)cc(-c2ccccc2)c1N`: the inhibition is 4.3% in [1]; 0.12% in [2]; -1.32% in experiment [3]; 5.69% in [4]; 4.23% in [5]; 5.49% in [6]. Further, the inhibition is 5.48% in experiment [7], 1.39% in experiment [8], 1.24% in [9] and -0.25% in experiment [10].

Regarding `O=C1Nc2ccccc2/C1=C/Nc1ccc(-n2cncn2)cc1`, the inhibition in [1] turned out to be 10.2%; in [2], 0.03%; in experiment [3], 1.73%; in experiment [4], 9.39%; in [5], 33.6%; in experiment [6], 5.95%. Moreover, the inhibition in experiment [7] came to 18.7%; in [8] it was 0.85%; in experiment [9], 0.68%; in experiment [10], 0.56%.

Turning to `CS(=O)(=O)CCNCc1cc(-c2cc3c(Nc4ccc(OCc5cccc(F)c5)c(Cl)c4)ncnc3s2)cs1`, the inhibition was 0.65% in [1]; -1.66% in experiment [2]; -1.38% in experiment [3]; 1.42% in experiment [4]; 3.57% in experiment [5]; 3.77% in experiment [6]. For the same molecule, the inhibition in experiment [7] is 4.76%; in experiment [8], 1.41%; in experiment [9], 2.26%; in [10], -0.84%.

As to `O=C1Nc2ccc(I)cc2C1=Cc1cc(Br)c(O)c(Br)c1`, the inhibition in experiment [1] was 2.16%; in [2] it was -2.03%; in experiment [3] it was -1.55%; in experiment [4], -0.98%; in experiment [5], 3.92%; in experiment [6], 4.05%. Besides, the inhibition in experiment [7] stood at 4.75%; in experiment [8], 2.05%; in experiment [9], 11.4%; in [10], 0.13%.

Consider `Fc1ccc(-c2ncn(C3CCNCC3)c2-c2ccnc(Oc3ccc4c(c3)OCO4)n2)cc1`, for which the inhibition was determined as 2.68% in [1]; 0.16% in experiment [2]; 1.32% in experiment [3]; 6.43% in [4]; 6.48% in [5]; 7.66% in experiment [6]. Besides, the inhibition in [7] is 5.8%; in [8], 0.83%; in experiment [9], 2.07%; in experiment [10] it was -0.04%.

Consider `COc1ccc(-c2ccc3c(NC(=O)C4CC4)n[nH]c3n2)cc1`, for which the inhibition in experiment [1] was -0.61%; in experiment [2], 0.2%; in experiment [3], 2.17%; in experiment [4] it was 5.12%; in experiment [5], 7.79%; in [6], 0.93%. Besides, the inhibition in experiment [7] is 5.44%; in experiment [8], -0.29%; in experiment [9], -0.78%; in experiment [10], -0.37%.

For `COc1ccc2cc(-c3c(-c4ccncc4)nc(-c4ccc(S(C)(=O)=O)cc4C)n3C)ccc2c1`, the inhibition in experiment [1] is 1.75%; in experiment [2], -0.05%; in [3], 2.36%; in [4], 5.34%; in [5] it was 5.99%; in [6] it was 5.31%. Further, the inhibition worked out at 5.26% in experiment [7], 2.41% in [8], 2.08% in [9] and 0.92% in experiment [10].

For `COc1cc(Nc2ncc(-c3ccccc3)o2)cc(OC)c1OC`, the inhibition in experiment [1] is 15.6%; in [2], 0.63%; in [3] it was -0.67%; in [4], 3.23%; in [5], 20.9%; in [6], -2.9%. Also, the inhibition was -2.15% in [7], 0.68% in experiment [8], 2.12% in [9] and 0.06% in [10].
